Results taken from PubChem BioAssay (Tox21).
Inconclusive results are not listed. A call without a number means that no potency is given here. Unmarked numbers belong to inactive results. The source made the active and inactive calls. Unless noted, calls follow the shape of the dose curve; as a rule, active = well fitted curve in the direction sought with a large enough effect in the repeat runs; inconclusive = weak or mixed curves; inactive = no such curve, though single readings can be large; an effect the other way counts as inactive or inconclusive.

How the values were obtained:
[1] = qHTS assay to identify small molecule antagonists of the thyroid receptor (TR) signaling pathway (AID 743065); also: series mostly up to about 70 µM; nearly all actives have a fitted effect of over 55% in size
Procedure, shortened: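 GH3.TRE-Luc rat pituitary cells carrying two TR response elements driving luciferase were plated for 4 h, given compound plus 1 nM T3 (final), and incubated 23.5 h at 37 C. ONE-Glo luminescence measured reporter inhibition; CellTiter-Fluor fluorescence tracked cytotoxicity.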

[2] = test system: thyroid hormone receptor (rat, GH3 cells); assay: qHTS assay to identify small molecule agonists of the thyroid receptor (TR) signaling pathway (AID 743066; calls by dose curve)
[3] = molecular target: Estrogen receptor (Homo sapiens) (UniProt P03372); assay: qHTS assay to identify small molecule antagonists of the estrogen receptor alpha (ER-alpha) signaling pathway (AID 743069; active = well fitted curve in the direction sought with a large enough effect in the signal ratio in the repeat runs, not every such curve was filed as active; the % refers to the signal ratio; also: potency is read from the fitted curve at half-maximal effect)
Chain of Estrogen receptor (Homo sapiens) (P03372 whole entry, looked up): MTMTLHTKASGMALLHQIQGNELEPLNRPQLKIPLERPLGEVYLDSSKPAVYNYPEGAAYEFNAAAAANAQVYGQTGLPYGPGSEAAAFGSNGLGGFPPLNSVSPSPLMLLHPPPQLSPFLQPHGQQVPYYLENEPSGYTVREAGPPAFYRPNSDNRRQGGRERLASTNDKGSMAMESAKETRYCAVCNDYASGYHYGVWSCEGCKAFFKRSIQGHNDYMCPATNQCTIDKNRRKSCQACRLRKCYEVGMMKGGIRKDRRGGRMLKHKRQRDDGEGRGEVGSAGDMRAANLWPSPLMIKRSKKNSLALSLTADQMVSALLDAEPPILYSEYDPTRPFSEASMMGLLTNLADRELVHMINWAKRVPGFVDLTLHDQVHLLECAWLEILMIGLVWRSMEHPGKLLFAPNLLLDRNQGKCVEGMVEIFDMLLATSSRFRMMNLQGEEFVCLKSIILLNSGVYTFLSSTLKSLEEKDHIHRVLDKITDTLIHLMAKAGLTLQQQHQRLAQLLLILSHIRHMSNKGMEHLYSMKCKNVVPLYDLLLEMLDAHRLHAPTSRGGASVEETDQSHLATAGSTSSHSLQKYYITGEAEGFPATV
Procedure, shortened: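 A 17beta-estradiol challenge was applied right after compound transfer to ER-alpha-UAS-bla HEK293 cells previously kept in charcoal-stripped serum. Plates stood 18 hr at 37C and 5% CO2; fluorescence was read following 2 hr FRET substrate loading at room temperature.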

[4] = qHTS assay to identify small molecule antagonists of the estrogen receptor alpha (ER-alpha) signaling pathway - cell viability counter screen (AID 743074; calls by dose curve;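 also: HEK293 cells carrying ER-alpha-UAS-bla reporter stimulated with 17beta-estradiol; nearly all actives have a fitted effect of over 45% in size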)
[5] = molecular target: Estrogen receptor (Homo sapiens) (UniProt P03372); assay: qHTS assay to identify small molecule agonists of the estrogen receptor alpha (ER-alpha) signaling pathway (AID 743075; calls by dose curve;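 also: HEK293 GripTite cells with ER-alpha and UAS-driven beta-lactamase reporter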)
[6] = molecular target: Estrogen receptor (Homo sapiens) (UniProt P03372); assay: qHTS assay to identify small molecule agonists of the estrogen receptor alpha (ER-alpha) signaling pathway using the BG1 cell line (AID 743079); also: nearly all actives have a fitted effect of over 20% in size
[7] = qHTS assay to identify small molecule antagonists of the estrogen receptor alpha (ER-alpha) signaling pathway using the BG1 cell line (AID 743080; calls by dose curve;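 also: BG1 cells stimulated with 17beta-estradiol alongside compound; series mostly up to about 70 µM; nearly all actives have a fitted effect of over 25% in size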)
Procedure, shortened: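 Luciferase inhibition measured with ONE-Glo after 30 min at RT in BG1Luc4E2 cells given test compounds and 17beta-estradiol for 21.5 h at 37 C; CellTiter-Fluor viability read in the same wells beforehand.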

[8] = qHTS assay to identify small molecule antagonists of the estrogen receptor alpha (ER-alpha) signaling pathway using the BG1 cell line - cell viability counter screen (AID 743081);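 also: compound given together with 17beta-estradiol as the ER stimulus; series mostly up to about 70 µM; nearly all actives have a fitted effect of over 45% in size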
[9] = molecular target: Aromatase (Homo sapiens) (UniProt P11511); assay: qHTS assay to identify aromatase inhibitors (AID 743083); also: series mostly up to about 70 µM; nearly all actives have a fitted effect of over 55% in size
Chain of Aromatase (Homo sapiens) (P11511 whole entry, looked up): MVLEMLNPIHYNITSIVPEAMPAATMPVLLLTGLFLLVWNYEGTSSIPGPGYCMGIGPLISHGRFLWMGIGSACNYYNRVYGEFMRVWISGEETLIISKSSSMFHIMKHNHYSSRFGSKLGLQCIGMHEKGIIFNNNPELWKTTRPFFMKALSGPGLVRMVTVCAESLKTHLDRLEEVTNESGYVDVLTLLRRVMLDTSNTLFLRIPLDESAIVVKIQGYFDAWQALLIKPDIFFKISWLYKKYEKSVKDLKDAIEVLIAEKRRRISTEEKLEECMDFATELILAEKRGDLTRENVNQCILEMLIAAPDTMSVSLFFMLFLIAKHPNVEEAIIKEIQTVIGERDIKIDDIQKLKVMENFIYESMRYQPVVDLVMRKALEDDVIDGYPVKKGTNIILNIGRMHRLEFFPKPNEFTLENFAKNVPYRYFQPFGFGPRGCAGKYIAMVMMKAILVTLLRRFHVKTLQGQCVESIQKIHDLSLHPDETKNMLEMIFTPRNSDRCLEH

[10] = qHTS assay to identify aromatase inhibitors - cell viability counter screen (AID 743084);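 also: cells stimulated with testosterone during compound exposure; nearly all actives have a fitted effect of over 55% in size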

In the case of `C=CC(C)(O)CC/C=C(\C)CC` (stereo not given), the Potency [1] is reported as “inactive”, the Potency [2] is reported as “inactive” and the Potency [3] is reported as “inactive”. For the same molecule, the Potency [4] was “inactive”, the Potency [5] was “inactive” and the Potency [6] was “inactive”. For the same molecule, the outcome [7] was “inactive”, the outcome [8] was “inactive” and the outcome [9] was “inactive”. The Potency [10] was “inactive”.

With `COc1cc([N+](=O)[O-])ccc1N` the Potency [1] was “inactive”, the Potency [2] was “inactive” and the Potency [3] was 6.92 µM [inhibitor] (active). The Potency [4] was “inactive”, the Potency [5] was “inactive” and the Potency [6] was “inactive”. For the same molecule, the outcome [7] was “inactive” and the outcome [9] was “inactive”.

In the case of `C1=C\CC/C=C\CC/1`, the Potency [1] is reported as “inactive”, the Potency [2] is reported as “inactive” and the Potency [3] is reported as “inactive”. The Potency [4] was “inactive”, the Potency [5] was “inactive” and the Potency [6] was “inactive”. The outcome [7] was “inactive”, the outcome [8] was “inactive” and the outcome [9] was “inactive”. For the same molecule, the Potency [10] was “inactive”.

In the case of `Cc1cccc(C(=O)O)c1[N+](=O)[O-]`, the Potency [1] is reported as “inactive”, the Potency [2] is reported as “inactive” and the Potency [3] is reported as “inactive”. For the same molecule, the Potency [4] was “inactive”, the Potency [5] was “inactive” and the Potency [6] was “inactive”. The outcome [7] was “inactive”, the outcome [8] was “inactive” and the outcome [9] was “inactive”. For the same molecule, the Potency [10] was “inactive”.

With `O=C1OC(=O)c2ccccc21` the Potency [1] was “inactive”, the Potency [2] was “inactive” and the Potency [3] was “inactive”. The Potency [4] was “inactive”, the Potency [5] was “inactive” and the Potency [6] was “inactive”. The outcome [7] was “inactive”, the outcome [8] was “inactive” and the outcome [9] was “inactive”. The Potency [10] was “inactive”.

For `COCC(=O)Nc1c(I)c(C(=O)NCC(O)CO)c(I)c(C(=O)N(C)CC(O)CO)c1I` (stereo not given), the Potency [1] was “inactive”, the Potency [2] was “inactive” and the Potency [3] was “inactive”. For the same molecule, the Potency [4] was “inactive”, the Potency [5] was “inactive” and the Potency [6] was “inactive”. The outcome [7] was “inactive”, the outcome [8] was “inactive” and the outcome [9] was “inactive”. For the same molecule, the Potency [10] was “inactive”.

With `CCCOC(=O)CCCCC(=O)OCCC` the Potency [1] was “inactive”, the Potency [2] was “inactive” and the Potency [3] was “inactive”. For the same molecule, the Potency [4] was “inactive”, the Potency [5] was “inactive” and the Potency [6] was “inactive”. For the same molecule, the outcome [7] was “inactive”, the outcome [9] was “inactive” and the Potency [10] was “inactive”.

In the case of `CC1=CC[C@H](CC=O)C1(C)C`, the Potency [1] is reported as “inactive”, the Potency [2] is reported as “inactive” and the Potency [3] is reported as “inactive”. The Potency [4] was “inactive”, the Potency [5] was “inactive” and the Potency [6] was “inactive”. For the same molecule, the outcome [7] was “inactive”, the outcome [8] was “inactive” and the outcome [9] was “inactive”. For the same molecule, the Potency [10] was “inactive”.

For `CCCCOC(=O)C(C)OC(=O)CCC` (stereo not given), the Potency [1] was “inactive”, the Potency [2] was “inactive” and the Potency [3] was “inactive”. The Potency [4] was “inactive”, the Potency [5] was “inactive” and the Potency [6] was “inactive”. For the same molecule, the outcome [7] was “inactive”, the outcome [8] was “inactive” and the outcome [9] was “inactive”. The Potency [10] was “inactive”.

In the case of `CCCCCCCCCCCCOC(C)=O`, the Potency [1] is reported as “inactive”, the Potency [2] is reported as “inactive” and the Potency [3] is reported as “inactive”. For the same molecule, the Potency [4] was “inactive”, the Potency [5] was “inactive” and the Potency [6] was “inactive”. For the same molecule, the outcome [7] was “inactive”, the outcome [8] was “inactive” and the outcome [9] was “inactive”. For the same molecule, the Potency [10] was “inactive”.

With `CN[C@@H]1[C@H](O)[C@H](NC)[C@H]2O[C@@]3(O)C(=O)C[C@@H](C)O[C@H]3O[C@@H]2[C@H]1O` the Potency [1] was “inactive”, the Potency [2] was “inactive” and the Potency [3] was “inactive”. The Potency [4] was “inactive”, the Potency [5] was “inactive” and the Potency [6] was “inactive”. The outcome [7] was “inactive”, the outcome [9] was “inactive” and the Potency [10] was “inactive”.

For `FC(F)(F)/C(=N\OCC1OCCO1)c1ccc(Cl)cc1`, the Potency [1] was “inactive”, the Potency [2] was “inactive” and the Potency [3] was “inactive”. The Potency [4] was “inactive”, the Potency [5] was “inactive” and the Potency [6] was “inactive”. For the same molecule, the outcome [7] was “inactive”, the outcome [8] was “inactive” and the outcome [9] was “inactive”. For the same molecule, the Potency [10] was “inactive”.

For `C[Si]1(C)N[Si](C)(C)N[Si](C)(C)N1`, the Potency [1] was “inactive”, the Potency [2] was “inactive” and the Potency [3] was “inactive”. The Potency [4] was “inactive”, the Potency [5] was “inactive” and the Potency [6] was “inactive”. For the same molecule, the outcome [7] was “inactive”, the outcome [8] was “inactive” and the outcome [9] was “inactive”. The Potency [10] was “inactive”.

For `CC(C)CCO`, the Potency [1] was “inactive”, the Potency [2] was “inactive” and the Potency [3] was “inactive”. For the same molecule, the Potency [4] was “inactive”, the Potency [5] was “inactive” and the Potency [6] was “inactive”. The outcome [7] was “inactive”, the outcome [8] was “inactive” and the outcome [9] was “inactive”. For the same molecule, the Potency [10] was “inactive”.

For `Nc1ccc(S(=O)(=O)NC(=O)c2ccccc2)cc1`, the Potency [1] was “inactive”, the Potency [2] was “inactive” and the Potency [3] was “inactive”. For the same molecule, the Potency [4] was “inactive”, the Potency [5] was “inactive” and the Potency [6] was “inactive”. For the same molecule, the outcome [7] was “inactive”, the outcome [8] was “inactive” and the outcome [9] was “inactive”. The Potency [10] was “inactive”.

In the case of `CN=C(NC#N)NCCSCc1csc(N=C(N)N)n1`, the Potency [1] is reported as “inactive”, the Potency [2] is reported as “inactive” and the Potency [3] is reported as “inactive”. For the same molecule, the Potency [4] was “inactive”, the Potency [5] was “inactive” and the Potency [6] was “inactive”. For the same molecule, the outcome [7] was “inactive”, the outcome [8] was “inactive” and the outcome [9] was “inactive”. For the same molecule, the Potency [10] was “inactive”.

For `CO[Si](CCCS)(OC)OC`, the Potency [1] was “inactive”, the Potency [2] was “inactive” and the Potency [3] was “inactive”. For the same molecule, the Potency [4] was “inactive”, the Potency [5] was “inactive” and the Potency [6] was “inactive”. For the same molecule, the outcome [7] was “inactive”, the outcome [8] was “inactive” and the outcome [9] was “inactive”. The Potency [10] was “inactive”.

With `O=C1OC(=O)c2cc(Oc3ccc4c(c3)C(=O)OC4=O)ccc21` the Potency [1] was “inactive”, the Potency [2] was “inactive” and the Potency [3] was “inactive”. The Potency [4] was “inactive”, the Potency [5] was “inactive” and the Potency [6] was “inactive”. For the same molecule, the outcome [7] was “inactive”, the outcome [8] was “inactive” and the outcome [9] was “inactive”. The Potency [10] was “inactive”.

For `CN(C)CCOCCN(C)CCO`, the Potency [1] was “inactive”, the Potency [2] was “inactive” and the Potency [3] was “inactive”. For the same molecule, the Potency [4] was “inactive”, the Potency [5] was “inactive” and the Potency [6] was “inactive”. The outcome [7] was “inactive”, the outcome [8] was “inactive” and the outcome [9] was “inactive”. The Potency [10] was “inactive”.

With `CC(C)COC(=O)CC(C(=O)OCC(C)C)S(=O)(=O)O` (stereo not given) the Potency [1] was “inactive”, the Potency [2] was “inactive” and the Potency [3] was “inactive”. For the same molecule, the Potency [4] was “inactive”, the Potency [5] was “inactive” and the Potency [6] was “inactive”. For the same molecule, the outcome [7] was “inactive”, the outcome [8] was “inactive” and the outcome [9] was “inactive”. The Potency [10] was “inactive”.

In the case of `CCN(Cc1cccc(S(=O)(=O)O)c1)c1ccccc1`, the Potency [1] is reported as “inactive”, the Potency [2] is reported as “inactive” and the Potency [3] is reported as “inactive”. The Potency [4] was “inactive”, the Potency [5] was “inactive” and the Potency [6] was “inactive”. For the same molecule, the outcome [7] was “inactive”, the outcome [8] was “inactive” and the outcome [9] was “inactive”. The Potency [10] was “inactive”.

In the case of `COC(=O)CCC(=O)O`, the Potency [1] is reported as “inactive”, the Potency [2] is reported as “inactive” and the Potency [3] is reported as “inactive”. For the same molecule, the Potency [4] was “inactive”, the Potency [5] was “inactive” and the Potency [6] was “inactive”. The outcome [7] was “inactive”, the outcome [8] was “inactive” and the outcome [9] was “inactive”. For the same molecule, the Potency [10] was “inactive”.

In the case of `CC(C)CCCCCCOC(=O)C1CCCCC1C(=O)OCCCCCCC(C)C` (stereo not given), the Potency [1] is reported as “inactive”, the Potency [2] is reported as “inactive” and the Potency [4] is reported as “inactive”. The Potency [5] was “inactive”, the Potency [6] was “inactive” and the outcome [7] was “inactive”. The outcome [8] was “inactive”, the outcome [9] was “inactive” and the Potency [10] was “inactive”.

For `CC(=O)OC(C(=O)c1ccccc1)c1ccccc1` (stereo not given), the Potency [1] was “inactive”, the Potency [2] was “inactive” and the Potency [3] was “inactive”. For the same molecule, the Potency [4] was “inactive”, the Potency [5] was “inactive” and the outcome [7] was “inactive”. The outcome [8] was “inactive”, the outcome [9] was “inactive” and the Potency [10] was “inactive”.

For `COc1cc2c3cc1Oc1cc(ccc1O)C[C@@H]1c4c(cc(OC)c(O)c4Oc4ccc(cc4)C[C@@H]3N(C)CC2)CC[N+]1(C)C`, the Potency [1] was “inactive”, the Potency [2] was “inactive” and the Potency [4] was “inactive”. The outcome [8] was “inactive”, the outcome [9] was “inactive” and the Potency [10] was “inactive”.
